Reference: PubChem BioAssay AID2284358 (EPA ToxCast)
Results filed as inconclusive are left out. Calls of active or inactive are those of the source. How the source made its calls: active means hit-call score of the fitted dose curve at least 0.9, where 1 is the maximum; inconclusive means response in the unintended direction; inactive means score below 0.9.

Target: zebrafish Retinoid X Receptor beta (RXRb), rxrba (gene 30530) (UniProt Q7SYN5)
Test: ATG_zfRXRb_EcoTox2: Attagene TRANS-FACTORIAL EcoTox-2 HepG2 Assay for zebrafish Retinoid X Receptor beta (RXRb)
Procedure: ATG_EcoTox2 is a cell-based, multiplexed assay created by modifying the existing Attagene TRANS-FACTORIAL system to include a panel of nuclear receptors from some or all the following species: human (Homo sapiens), african clawed frog (Xenopus laevis), rainbow trout (Oncorhynchus mykiss), japanese medaka (Oryzias latipes), and zebrafish (Danio rerio). The ECOTOX2-FACTORIAL format uses HepG2, a human liver cell line, with measurements taken at 24 hours after chemical dosing in a 24-well plate. ATG_zfRXRb_EcoTox2 is one of 29 assay components calculated in the ATG_EcoTox2 assay. It is designed to make measurements of mRNA induction, a form of inducible reporter, as detected with fluorescence intensity signals by Reverse transcription polymerase chain reaction (RT-PCR) and Capillary electrophoresis technology.The assay endpoint ATG_zfRXRb_EcoTox2 was analyzed in the positive analysis fitting direction relative to DMSO as the negative control and baseline of activity. Using a type of inducible reporter, measures of mRNA for gain-of-signal activity can be used to understand the reporter gene at the transcription factor-level as they relate to the gene RXRb. Furthermore, this assay endpoint can be referred to as a primary readout, because this assay has produced multiple assay endpoints where this one serves a reporter gene function. To generalize the intended target to other relatable targets, this assay endpoint is annotated to the nuclear receptor intended target family, where the subfamily is non-steroidal.
Human liver HepG2 cells are transiently transfected with multiple reporter transcription units (MRTUs) in 6-well plates using FuGene 6 reagent (Roche; 3 ml FuGene/1 mg DNA). The MRTU constructs are regulated by a cis-regulating element (promoter). Each RTU expresses a GAL4-UAS that regulates the transcription of a nearby target reporter gene sequence. A major difference between the CIS and TRANS system is that in CIS activities of endogenous TFs are measured, whereas the TRANS assay evaluates changes in activities of exogenous, chimeric NR-Gal4 proteins. […] At the end of 24 hour incubation, total RNA was isolated using TriZol reagent (Invitrogen). The isolated RNA is then reverse-transcribed using oligo(dT) primer and Mo-MLV reverse transcriptase (Invitrogen) with DNAse I (Ambion) treatment for 30 min. The one-tenth of the produced cDNA was amplified by PCR using Taq DNA polymerase (Invitrogen) and two reporter sequence-specific primers. The PCR products were fluorescently labeled by primer extension with 6-arboxyfluorescein (6-FAM) 5'-labeled reporter sequence-specific primer (2 min at 95 C, 20 s at 68 C and 10 min at 72 C) and these products were digested with 5U of HpaI (New England Biolabs) for 2h at 37 C. The fragments were purified using Qiaquick PCR columns (Qiagen), analyzed on an ABI 3130xL genetic analyzer (Applied Biosystems) with peak positions identified by using a set of X-rhodamine (ROX)-labeled MapMarker1000 molecular weight standards (BioVentures). The raw capillary electrophoresis data was processed using Attagraph software (Attagene).

zebrafish Retinoid X Receptor beta (RXRb), rxrba (gene 30530), sequence (Q7SYN5 whole entry, looked up): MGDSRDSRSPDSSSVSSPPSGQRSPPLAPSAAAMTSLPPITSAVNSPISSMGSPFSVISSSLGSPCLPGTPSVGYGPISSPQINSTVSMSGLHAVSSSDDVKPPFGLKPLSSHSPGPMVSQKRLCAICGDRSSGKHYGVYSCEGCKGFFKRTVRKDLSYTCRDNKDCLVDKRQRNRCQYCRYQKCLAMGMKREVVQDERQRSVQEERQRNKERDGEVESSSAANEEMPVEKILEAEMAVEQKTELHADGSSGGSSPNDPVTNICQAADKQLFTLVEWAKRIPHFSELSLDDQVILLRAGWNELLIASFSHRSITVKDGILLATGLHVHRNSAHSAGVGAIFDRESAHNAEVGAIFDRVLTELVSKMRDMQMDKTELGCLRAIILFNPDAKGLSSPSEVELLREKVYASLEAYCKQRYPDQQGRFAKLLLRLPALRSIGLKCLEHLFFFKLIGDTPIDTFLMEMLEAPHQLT

Row | SMILES | outcome | AC50
1 | C[C@]12C=CC(=O)C=C1CC[C@@H]1[C@@H]2C(=O)C[C@@]2(C)[C@H]1CC[C@]2(O)C(=O)CO | inactive | –
2 | CC(C)(Oc1ccc(CCNC(=O)c2ccc(Cl)cc2)cc1)C(=O)O | inactive | –
3 | CC(c1cc2ccccc2s1)N(O)C(N)=O (stereo not given) | inactive | –
4 | Cc1c(C)c2c(c(C)c1O)CCC(C)(COc1ccc(CC3SC(=O)NC3=O)cc1)O2 (stereo not given) | inactive | –
5 | CC(C)(Oc1ccc(Cl)cc1)C(=O)O | inactive | –
6 | CC(C)(Oc1ccc(C2CC2(Cl)Cl)cc1)C(=O)O (stereo not given) | inactive | –
7 | C[C@@H]1C[C@H]2[C@@H]3CCC4=CC(=O)C=C[C@]4(C)[C@@]3(F)[C@@H](O)C[C@]2(C)[C@@]1(O)C(=O)COP(=O)(O)O | inactive | –
8 | Cc1ccc(C)c(OCCCC(C)(C)C(=O)O)c1 | inactive | –
9 | Cc1cccc(Nc2cc(Cl)nc(SCC(=O)O)n2)c1C | inactive | –
10 | C=C(c1ccc(C(=O)O)cc1)c1cc2c(cc1C)C(C)(C)CCC2(C)C | – | 597 nM (active)
